Source: PubChem BioAssay (The Scripps Research Institute Molecular Screening Center)
Shown are actives, neighbours in structure and some others; about 2.9% of the full set was active somewhere.
PAFAH1B2 FP inh: PAFAH1B2 enzyme inhibitors, primary screen, biochemical, fluorescence polarization, human; Platelet-activating factor acetylhydrolase IB subunit alpha2 (Homo sapiens), P68402; AID 492953, 2010; recombinant PAFAH1B2, FP-rhodamine activity probe; inhibition, % at 3.39 µM; actives 1.2% (n = 340,000);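 active = inhibition above the mean of all tested compounds plus 3 SD, cut at about 24% in these data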
PAFAH2 inh: PAFAH2 enzyme inhibitors, primary screen, biochemical, fluorescence polarization, human; recombinant PAFAH2, FP-rhodamine activity probe; inhibition, % at 3.39 µM; actives 0.99% (n = 340,000);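 active = inhibition above the mean over all tested compounds plus 3 SD, cut at about 30% in these data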;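 also: inhibitors block probe labeling of enzyme so polarization drops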
pPAFAH FP inh: pPAFAH enzyme inhibitors, primary screen, biochemical, fluorescence polarization, human; recombinant pPAFAH, FP-rhodamine probe fluorescence polarization; inhibition, % at 3.39 µM; actives 1.5% (n = 330,000); AID 463082, 2010;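 active = inhibition above the mean inhibition across the screen plus 3 SD, cut at about 25% in these data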;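 also: inhibitors block binding of the rhodamine activity-based probe so polarization drops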
PME-1 inh: PME-1 inhibitors via competitive probe labeling, primary screen, biochemical, fluorescence polarization, FP-Rh probe, HTS. recombinant PME-1. inhibition, % at 5.9 µM. actives 0.53% (n = 320,000);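 active = inhibition above the campaign mean of all compounds plus 3 SD, cut at about 26% in these data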;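 also: competitive labeling of PME-1 active site by serine hydrolase directed probe; inhibitors block probe labeling so polarization falls and inhibition rises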
Target sequence (Q9Y570 whole entry, looked up): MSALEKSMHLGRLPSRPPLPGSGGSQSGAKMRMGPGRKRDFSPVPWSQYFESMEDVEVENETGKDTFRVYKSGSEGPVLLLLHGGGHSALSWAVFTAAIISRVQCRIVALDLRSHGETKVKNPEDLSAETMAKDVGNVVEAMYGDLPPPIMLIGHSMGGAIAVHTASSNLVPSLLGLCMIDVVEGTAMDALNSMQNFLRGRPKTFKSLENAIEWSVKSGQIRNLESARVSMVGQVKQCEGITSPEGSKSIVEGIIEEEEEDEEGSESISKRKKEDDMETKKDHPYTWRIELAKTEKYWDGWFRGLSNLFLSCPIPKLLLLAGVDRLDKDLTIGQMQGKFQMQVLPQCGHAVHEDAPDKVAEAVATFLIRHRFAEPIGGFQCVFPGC
PAFAH1B3 FP inh: PAFAH1B3 enzyme inhibitors, primary screen, biochemical, fluorescence polarization, human. inhibition, % at 3.39 µM. recombinant PAFAH1B3, FP-rhodamine probe. actives 0.28% (n = 340,000);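 active = inhibition above the screen-wide average of all tested compounds plus 3 SD, cut at about 25% in these data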
Target sequence (Q15102 whole entry, looked up): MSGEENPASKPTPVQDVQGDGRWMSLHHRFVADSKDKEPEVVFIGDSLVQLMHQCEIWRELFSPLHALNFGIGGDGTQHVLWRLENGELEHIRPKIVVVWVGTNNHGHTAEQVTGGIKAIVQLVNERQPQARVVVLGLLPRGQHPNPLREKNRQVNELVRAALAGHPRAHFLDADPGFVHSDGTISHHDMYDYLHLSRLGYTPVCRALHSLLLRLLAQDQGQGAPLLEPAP
Fam108B counter: mouse Fam108B serine hydrolase inhibitors, primary screen, counter-screen for RBBP9 inhibitor project, biochemical, fluorescence polarization. recombinant Fam108B, FP-Rh probe fluorescence polarization. inhibition, % at 9.51 µM. actives 0.33% (n = 300,000);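 active = inhibition above the screen mean inhibition plus 3 SD, computed separately per campaign, cut at about 18% in these data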;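 also: inhibitors lower polarization as less probe binds the enzyme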
pPAFAH FP conf: pPAFAH (PLA2G7) enzyme inhibitors, confirmation, biochemical, fluorescence polarization, human; shares compounds with pPAFAH FP inh; recombinant pPAFAH, FP-Rh probe fluorescence polarization; inhibition, % at 3.39 µM; actives 72% (n = 2,300);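 active = mean inhibition of the triplicate above the hit cutoff set for the earlier primary screen, cut at about 25% in these data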
Large screens that a line does not name were inactive (follow-up assays come after a bar, where shown); ! = not active in a repeat.

O=C(N/N=C/c1cccc(F)c1)c1cc(-c2ccco2)nc2ccccc12	pPAFAH FP inh 39 | pPAFAH FP conf inactive
COc1cc(S(=O)(=O)N2CCOCC2)ccc1NC(=O)COC(=O)/C=C/c1cc(OC)c(OC)c(OC)c1	none (no result: PME-1 inh, Fam108B counter)
O=C(Nc1ccc(O)c(-c2nc3ccccc3s2)c1)c1cc(=O)c2ccccc2o1	none
O=C(O)c1cccc(Oc2ccc(C(=O)O)c([N+](=O)[O-])c2)c1	none (no result: pPAFAH FP inh, PME-1 inh, Fam108B counter)
CCOC(=O)N1CCN(c2cc(NCCC(=O)O)c3c4c(onc24)-c2ccccc2C3=O)CC1	pPAFAH FP inh 54.9 | pPAFAH FP conf 37.3
CC(C)[C@@H](C(=O)NC1CCN(Cc2ccccc2)CC1)N1C(=O)N2CCc3c([nH]c4ccccc34)[C@@]2(C)C1=O	none
CC(C)(C)c1ccc(O)c(N=Cc2cc3c(cc2[N+](=O)[O-])OCO3)c1	pPAFAH FP inh 41.3 | pPAFAH FP conf inactive
CCOc1ccc(NS(=O)(=O)c2ccc3[nH]c(=O)oc3c2)cc1	pPAFAH FP inh 54.6 | pPAFAH FP conf 52.2
O=C(OCC(=O)N1CCc2ccccc2C1)c1cccc([N+](=O)[O-])c1	none
CCC(C)Sc1nc2c(c(=O)[nH]1)C(c1cccs1)C1=C(CCCC1=O)N2 (stereo unspecified)	pPAFAH FP inh 38 | pPAFAH FP conf inactive
Cc1cccc2c1cnn2C(=O)CCC(=O)NCC(C)c1ccccc1 (stereo unspecified)	none
O=C(c1cccc(Br)c1)N1CCCc2ccccc21	none
O/C=c1\ccc2cccc3nc(C(F)(F)F)nc1c23	pPAFAH FP inh 40.3 | pPAFAH FP conf inactive
CCCCCOC(=O)c1ccc(OC(=O)c2cncc(Br)c2)cc1	none
COc1ccc(-c2nn(-c3ccccc3)cc2C2CC(c3cccs3)=NN2C(=O)CCCC(=O)O)cc1 (stereo unspecified)	none
O=C(O)c1[nH]c2ccccc2c1NS(=O)(=O)Cc1ccccc1	pPAFAH FP inh 38.5 | pPAFAH FP conf inactive
CN(C)C(CNC(=O)c1cc(-c2ccco2)nc2ccccc12)c1ccccc1 (stereo unspecified)	pPAFAH FP inh 61 (no result: PME-1 inh, Fam108B counter) | pPAFAH FP conf inactive
CCN(CC)c1ccc(NS(=O)(=O)c2ccc(-c3ccc(=O)[nH]n3)o2)c(C)c1	pPAFAH FP inh 68 | pPAFAH FP conf 50
O=C(OCC(=O)N1CCN(c2ccccc2)CC1)c1cc(Cl)ccc1[N+](=O)[O-]	none
CCCC1Oc2ccccc2C(=O)N(CC(=O)c2ccc3c(c2)OCCO3)C1=O (stereo unspecified)	none
Cc1ccc(-c2nn(-c3ccccc3)cc2C2CC(c3cccs3)=NN2C(=O)CCCC(=O)O)cc1 (stereo unspecified)	pPAFAH FP inh 40 | pPAFAH FP conf inactive
CC(=O)CSc1ncnc2sc3c(c12)CCC3	none
Cc1cc(C)c(S(=O)(=O)/N=C2\C=CC(=O)C(Cl)=C2)c(C)c1	PAFAH2 inh 31, pPAFAH FP inh 65 | pPAFAH FP conf 57
Cc1ccc(NS(=O)(=O)c2ccc3[nH]c(=O)oc3c2)c(C)c1	pPAFAH FP inh 74.6 | pPAFAH FP conf 70.5
Cc1ccc(NS(=O)(=O)c2cccc(C(=O)N/N=C/c3c(C)nn(-c4ccccc4)c3N3CCCC3)c2)c(C)c1	pPAFAH FP inh 57.7 | pPAFAH FP conf 34.5
Cc1ccc(C(C)C)c(OCC(=O)Nc2ccc3c(c2)nc(CCN2CCCCC2)n3C)c1	none
CCCCn1c(=O)[nH]c2nc3cc(N)ccc3nc2c1=O	pPAFAH FP inh 37.0 | pPAFAH FP conf inactive
O=C(O)c1cc(-c2ccco2)nc2ccc(Br)cc12	PAFAH2 inh 45.0!, pPAFAH FP inh 63.2! | pPAFAH FP conf inactive
COC(=O)C1CCN(C(=O)c2cc(-c3ccco3)nc3ccccc23)CC1	pPAFAH FP inh 45 (no result: PME-1 inh, Fam108B counter) | pPAFAH FP conf inactive
Cc1ccc(C)c(OC(=O)c2cccnc2)c1	none
CSc1cccc(NC(=O)COC(=O)c2ccccn2)c1	none (no result: Fam108B counter)
O=C(O)CN1CCN(Cc2ccccc2F)C1=O	pPAFAH FP inh 58.1 | pPAFAH FP conf inactive
O=[N+]([O-])c1cc(Br)cc(C=Nc2ccc3c(c2)OCO3)c1O	pPAFAH FP inh 40.9 | pPAFAH FP conf 51.8
COc1cccc(NC(=O)CSc2nnc(-c3ccco3)c(-c3ccco3)n2)c1	pPAFAH FP inh 40.9 | pPAFAH FP conf inactive
CCOc1cc(CNc2ccc(O)cc2)ccc1OCc1ccc(Cl)cc1Cl	pPAFAH FP inh 36, PME-1 inh 29 | pPAFAH FP conf inactive
CC(C)C(C)NC(=O)COC(=O)C1CCN(S(=O)(=O)c2ccc3c(c2)OCCO3)CC1 (stereo unspecified)	pPAFAH FP inh 38 | pPAFAH FP conf inactive
Cn1cc([N+](=O)[O-])c(C(=O)N2CCN(Cc3ccc4c(c3)OCO4)CC2)n1	none
CCOc1ccc(Nc2nc(NCC3CCCO3)c3ccccc3n2)cc1 (stereo unspecified)	pPAFAH FP inh 67.5 | pPAFAH FP conf 55.4
Cc1ccc(C)c(N=Cc2cc3c(cc2[N+](=O)[O-])OCO3)c1	none
Cc1nc(-c2ccc(O)c(O)c2)cs1	pPAFAH FP inh 35 | pPAFAH FP conf inactive
Cc1ccccc1NC(=O)CSc1nnc(-c2ccco2)c(-c2ccco2)n1	pPAFAH FP inh 44.9 | pPAFAH FP conf inactive
O=C1c2nc3cc(-c4ccco4)[nH]n3c(=O)c2CN1Cc1ccccc1	pPAFAH FP inh 35.4 (no result: PAFAH1B2 FP inh, PAFAH2 inh, PAFAH1B3 FP inh) | pPAFAH FP conf inactive
COc1cc(C(C(=O)NC(C)(C)C)N(C(=O)CNC(=O)c2cccs2)c2cccnc2)cc(OC)c1OC (stereo unspecified)	none
Cc1cc(C(=O)COC(=O)c2ccc(Cl)c(S(N)(=O)=O)c2)c(C)n1C1CC1	none
Cc1cc2nc3c(=O)n(CCc4ccccc4)c(=O)[nH]c3nc2cc1N	pPAFAH FP inh 55.9, PME-1 inh 54.1 | pPAFAH FP conf inactive
CCCCN(C(=O)c1cccc(N2C(=O)c3ccccc3C2=O)c1)c1c(N)n(CC(C)C)c(=O)[nH]c1=O	none (no result: Fam108B counter)
CS(=O)(=O)c1ccccc1-c1csc(N2CCC(C(N)=O)CC2)n1	none (no result: PAFAH1B2 FP inh, PAFAH2 inh, PME-1 inh, PAFAH1B3 FP inh, Fam108B counter)
COc1ccc(OC)c(/C=C/C(=O)OCC(=O)Nc2nnc(-c3ccccc3)o2)c1	none (no result: Fam108B counter)
O=C(CC1Nc2c3ccccc3nc(=S)n2C1=O)NC1CCCCC1 (stereo unspecified)	none (no result: PAFAH1B2 FP inh, PAFAH2 inh, PAFAH1B3 FP inh)
Cc1ccccc1NC(=S)N1CCC(NC(=O)c2ccco2)CC1	none
CC1(C)CC(NC(=O)c2cccc(Cl)c2)CC(C)(C)N1	none
CCN(c1ccccc1)S(=O)(=O)c1ccc(OC)c(NC(=O)C2CC(=O)N(Cc3ccccc3)C2)c1 (stereo unspecified)	none
O=S(=O)(c1cc(Cl)cc(Cl)c1)N1CCCC1c1nc2ccccc2s1 (stereo unspecified)	none
